Assay outcomes: PubChem BioAssay, Broad Institute
Glyco luc inh: blocks N-linked glycosylation in D54 reporter cells; D54 ERlucT glycosylation luciferase reporter, 24 h; percent of 100 nM tunicamycin response; reporter increase, % at 12.5 µM; 0.23% of 360,000 active;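 active means mean luciferase reporter signal, scaled so untreated is 0 and the glycosylation-blocking control 100, at or above a set limit in every replicate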;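 further: luciferase carries N-glycosylation sites so blocking glycosylation raises the light; 0% = median of neutral control wells and 100% = median of 100 nM tunicamycin wells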
DENV2 CPE: inhibitors of DENV2 cytopathic effect. DENV2-infected cells, cytopathic effect rescue, plate reader. CPE inhibition, % at 9.99 µM. 1.7% of 350,000 active. AID 651640; in the data active means CPE inhibition above about 20%, passing the limit was not always enough; tested in BHK-21 cells;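 further: 0% = median of neutral control wells and 100% = median of positive control wells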
Rtt109 HAT inh: C. albicans Rtt109 histone acetyltransferase inhibition; Q5AAJ8; purified Rtt109/Vps75, ThioGlo CoA-SH fluorescence, 4 h; inhibition, % at 34.9 µM; 0.16% of 330,000 active; AID 540336;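 active means inhibition of at least 50% in every replicate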
Target sequence (Q5AAJ8 whole entry, looked up): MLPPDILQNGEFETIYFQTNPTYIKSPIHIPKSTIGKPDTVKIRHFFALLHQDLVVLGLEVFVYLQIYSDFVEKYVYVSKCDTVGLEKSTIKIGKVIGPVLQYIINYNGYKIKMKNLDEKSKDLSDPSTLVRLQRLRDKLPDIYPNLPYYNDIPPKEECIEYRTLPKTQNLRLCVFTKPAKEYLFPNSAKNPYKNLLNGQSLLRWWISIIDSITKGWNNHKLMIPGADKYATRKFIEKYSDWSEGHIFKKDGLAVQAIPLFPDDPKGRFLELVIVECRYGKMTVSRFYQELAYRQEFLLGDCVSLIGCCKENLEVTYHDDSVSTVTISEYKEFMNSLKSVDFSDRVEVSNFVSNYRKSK
PglD DTNB: blocks C. jejuni PglD acetyltransferase activity; AID 602405; 0.098% of 360,000 active; inhibition, % at 12.5 µM; purified PglD enzyme, DTNB colorimetric CoA detection; in the data active means inhibition above about 16%, passing the limit was not always enough
The depositor's hits bear a star; ? = inconclusive; / = no result shown; ! = a repeat was not active. Many of the other results were omitted from the sample, so hits are more common in it than they were.

SMILES	Glyco luc inh	DENV2 CPE	Rtt109 HAT inh	PglD DTNB
COc1cc(CN2CCc3ccccc3C2)cc([N+](=O)[O-])c1O	3	2	1	5
O=C(C1CCOCC1)N1CC[C@@H]2[C@H]1c1cc(-c3cccc(F)c3)ccc1N[C@@H]2CO	/	88*	/	9
CCOc1ccc(S(=O)(=O)NCCN2CCOCC2)c2ccccc12	3	/	/	-7
O=C(C[C@H]1C=C[C@H](NC(=O)Nc2cc(F)ccc2F)[C@H](CO)O1)NCc1ccncn1	/	-3	/	-1
Cc1c(C(=O)Nc2ccccc2F)sc2ncn(CC(=O)N3CCOCC3)c(=O)c12	-1	52*	-2	4
O=C1N2CCCCC1(c1ccccc1)CCCC2	/	40*	/	/
O=C(C[C@@H]1CC[C@@H](NC(=O)CN2CCOCC2)[C@@H](CO)O1)NCCc1ccccc1	/	3	/	1
COCC(=O)Nc1ccc2c(c1)OC[C@H](C)N(C(=O)c1ccncc1)C[C@H](C)[C@H](OC)CN(C)C2=O	/	13	/	-2
CC(C)C(=O)Nc1ccc2c(c1)C(=O)N(C)[C@@H]1CC[C@H](CC(=O)NCc3cccc(F)c3)O[C@@H]1CO2	/	-1	/	2
CO[C@@H](CN(C)C(=O)c1cnccn1)[C@H](C)CN([C@@H](C)CO)S(=O)(=O)c1ccc(C)cc1	/	-5	/	0
N#Cc1cccnc1N1CCN(C(=O)c2ccccc2)CC1	1	52*	18	9
O=[N+]([O-])c1ccccc1OCc1nc(-c2cccs2)no1	-10	23*	-8	/
Cc1ccc(C(=O)N[C@@H](C)CN2C3=NC[C@H](C(C)C)N3C[C@H]2Cc2ccc(O)cc2)cc1Br	-4	106*	13	2
CCOc1ccc(/C=N/NC(=O)c2cc3c(OC)cccc3[nH]2)cc1	50*	3	1	1
C=CCOc1ccc(CNCc2cccnc2)cc1OCC	0	22*	1	6
N#Cc1c(Nc2ccccc2)[n+]([O-])c2ccc(Cl)cc2[n+]1[O-]	-1	21*	5	/
O=C(NC1CCCC1)N[C@@H]1C=C[C@H](CC(=O)N2CCOCC2)O[C@H]1CO	/	14	/	2
COc1cc2c(cc1OC)C(c1cccs1)N(C(=O)c1cccc(S(=O)(=O)N(C)C)c1)CC2 (centres undefined)	32*	/	11	/
C[C@H](CO)N1C[C@H](C)[C@H](CN(C)C(=O)Nc2ccc(F)cc2)Oc2ccc(NS(=O)(=O)c3ccccc3)cc2CC1=O	/	-6	/	1
COc1cc(C(=O)NCC(=O)NCC(c2ccco2)N2CCCCC2)cc(OC)c1OC (centres undefined)	1	0	14	-1
CN1C(=O)c2cc(NS(C)(=O)=O)ccc2OC[C@H]2O[C@@H](CC(=O)NCc3ccc(-c4ccccc4)cc3)CC[C@H]21	/	0	/	3
Cc1noc(C)c1S(=O)(=O)Nc1ccc2c(c1)C(=O)N([C@@H](C)CO)C[C@H](C)[C@H](CN(C)Cc1ccc3c(c1)OCO3)O2	/	32*	/	1
O=C(C[C@H]1C[C@H]2c3cc(NS(=O)(=O)c4ccccc4)ccc3O[C@H]2[C@@H](CO)O1)NC1CCCC1	/	3	/	2
Cc1ccc(S(=O)(=O)N(C)C[C@@H]2OCCCC[C@@H](C)Oc3ccc(NS(C)(=O)=O)cc3C(=O)N([C@@H](C)CO)C[C@H]2C)cc1	/	36*	/	3
Cc1cccc(-c2ccc([C@H]3[C@@H](CO)N4CCCCN(C(=O)NC(C)C)C[C@H]34)cc2)c1	/	-17	/	10
SMILES	Glyco luc inh	DENV2 CPE	Rtt109 HAT inh	PglD DTNB
C[C@H]1CN([C@@H](C)CO)C(=O)c2cccc(NC(=O)c3cnccn3)c2O[C@@H]1CN(C)C(=O)Nc1ccc(C(F)(F)F)cc1	/	?	/	0
CC(C)NC(=O)N(C)C[C@@H]1Oc2c(NC(=O)CCCCCC(=O)Nc3ccccc3N)cccc2C(=O)N([C@@H](C)CO)C[C@H]1C	/	25*	/	/
O=C(NCCN1CCCCC1)[C@@H]1N[C@@H]2c3ccc(-c4ccc(F)cc4)c(=O)n3C[C@@H]2[C@H]1CO	/	7	/	6
COc1cc(-c2nnc(SCC3(c4ccc(Br)cc4)OCCO3)o2)cc(OC)c1OC	49*	/	1	2
COc1ccc(COC[C@]23NC(=S)N(C(=O)c4ccccc4)[C@H](c4ccccc4O2)[C@H]3CO[Si](C)(C)C(C)(C)C)cc1	/	9	/	/
CC[C@@H]1CC=C[C@H]2[C@H]1C(=O)N(Cc1ccccc1)[C@H]2c1ccoc1	38*	/	2	0
COc1ccc(CN(C)C[C@@H]2OCCCC[C@@H](C)Oc3ccc(NS(=O)(=O)c4cccs4)cc3C(=O)N([C@@H](C)CO)C[C@H]2C)cc1	/	27*	/	-2
COc1cccc(C(=O)Nc2ccc3c(c2)C(=O)N(C)C[C@H](OC)[C@@H](C)CN(C(=O)C2CCCC2)[C@@H](C)CO3)c1	/	-5	/	3
CC(=O)N1[C@@H]2Cn3c(ccc(-c4ccc(F)cc4)c3=O)[C@H]1[C@@H](C(=O)N(C)C)[C@@H]2CO	/	27*	/	-1
N#C[C@H]1[C@@H](c2ccccc2)[C@@H](CO)N1S(=O)(=O)Cc1ccccc1	/	65*	/	-3
CN1CCN(C(=O)C[C@@H]2C=C[C@@H](NC(=O)Cc3ccccn3)[C@@H](CO)O2)CC1	/	-2	/	3
CC1(C)CC(NC(=O)COc2ccc(Br)cc2Cl)CC(C)(C)N1	0	11	-5	-4
CCNC(=O)C[C@@H]1CC[C@H]2[C@@H](COC[C@H](O)CN2C(=O)CC)O1	/	48*	/	1
C[C@@H]1CN([C@H](C)CO)C(=O)Cc2cc(NC(=O)Cn3cnnn3)ccc2O[C@@H]1CN(C)Cc1ccc(C(=O)Nc2ccccc2N)cc1	/	112*	/	/
CCC(=O)Nc1cccc2cccnc12	1	-3	/	-1
CCOC(=O)[C@]12CCC=C1N(CCC1=CCCCC1)C(=O)[C@H](CC(=O)NCCCCc1ccccc1)C2	/	85*	/	/
Nc1nc(SCC(=O)N2CCN(c3ccc(F)cc3)CC2)n[nH]1	-1	40*	9	-1
COc1ccc(S(=O)(=O)N2CC3(CN(C(=O)CN(C)C)[C@H](CO)c4c3c3ccc(OC)cc3n4C)C2)cc1	/	102*	/	/
Cn1cccc1/C=C1\SC(=S)N(NC(=O)c2ccccc2O)C1=O	2	5	-2	/
COCC(=O)N1CC[C@@H]2[C@H]1c1cc(C#Cc3cccc(F)c3)ccc1N[C@@H]2CO	/	-6	/	1
Cc1cc(O)c(C(C)C)cc1NC(=O)c1ccccc1Cl	2	28*	14	6
COc1ccc(S(=O)(=O)Nc2ccc3c(c2)n(C)c(=O)n3C)cc1C	31*	-2	-10	/
COc1ccc(NC(=O)Nc2ccc3c(c2)C(=O)N([C@@H](C)CO)C[C@@H](C)[C@H](CN(C)C(=O)Nc2ccccc2)OCCCC[C@H](C)O3)cc1	/	-3	/	4
